{"source": "PubChem BioAssay (NCI)", "note": "“And” between values parts separate entries of the source, which are not always exact repeats. Equal values may be shown once. This is part of a sample that, as a whole, favours compounds with a hit. Of some 79,000 tested, about 15% had one in any assay. Unmarked numbers belong to inactive results. No stated cut-off is given here; in the data, active means growth inhibition above about 70%; inactive means the rest."}
{"test": "NCI Yeast Anticancer Drug Screen. Data for the cln2 rad14 strain (AID 165);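 further: 0% = growth equal to vehicle treated cultures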", "conditions": "S. cerevisiae cln2 rad14 strain, active compounds read high; at 50.0 µM unless noted", "method_in_brief": "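Yeast strain cln2 rad14, bearing defects in cell cycle control and DNA repair, serves as the test system; values reflect growth inhibition compared with vehicle.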"}
{"smiles": "CC1=NN(C(=O)CC(=O)Nc2ccc(C)cc2)C(=O)C1N=Nc1ccc(S(=O)(=O)c2ccc(N=NC3C(=O)N(C(=O)CC(=O)Nc4ccc(C)cc4)N=C3C)cc2)cc1", "note": "(stereo not given)", "growth inhibition": "21.2%"}
{"smiles": "Cc1ccccc1N=C(N)N", "growth inhibition": "-3.3%"}
{"smiles": "OCC(O)COc1ccc(Cl)cc1", "note": "(stereo not given)", "growth inhibition": "2.05%"}
{"smiles": "Cc1ccc(OCC(=O)O)c(Cl)c1", "growth inhibition": "-22.4%"}
{"smiles": "COc1ccc(Br)cc1C1OC(=O)c2c(OC)c(OC)cc([N+](=O)[O-])c21", "note": "(stereo not given)", "growth inhibition": "8.2%"}
{"smiles": "CC1CC(=O)Nc2nc3ccccc3n21", "note": "(stereo not given)", "growth inhibition": "-44.9%"}
{"smiles": "CCOC(=O)c1sc(C(=O)O)cc1-c1cccs1", "growth inhibition": "-5.6%"}
{"smiles": "CN(C)Cc1cc(C(=O)/C=C/c2ccc(Cl)c(Cl)c2)cc(CN(C)C)c1O", "growth inhibition": "31.9%"}
{"smiles": "NC1CCCC2CCC(N)C12", "note": "(stereo not given)", "growth inhibition": "24.6%"}
{"smiles": "Cc1ccc(OCC2OC(n3cnc4c(Cl)ncnc43)CC2Oc2ccc(C)cc2)cc1", "note": "(stereo not given)", "growth inhibition": "-6.6% and 15.3%"}
{"smiles": "CC1CCCN(CCC(=O)c2ccc(O)cc2)C1", "note": "(stereo not given)", "growth inhibition": "21.2%"}
{"smiles": "c1ccc(-c2cn(-c3ccccc3)nn2)cc1", "growth inhibition": "-22.9%"}
{"smiles": "CCOc1cc(/C=N/NC(=O)c2ccccc2NC(=O)c2ccccc2Cl)ccc1O", "growth inhibition": "-1.8%"}
{"smiles": "O=C(OCC(OC(=O)c1ccccc1)C(OC(=O)c1ccccc1)C(OC(=O)c1ccccc1)c1cnn(-c2ccccc2)n1)c1ccccc1", "note": "(stereo not given)", "growth inhibition": "-13.4% and 47.3%"}
{"smiles": "O=C(CCCC(=O)N/N=C/c1ccccc1O)N/N=C\\c1ccccc1O", "growth inhibition": "3.35%"}
